Sampled rows, rich in hits. Any-hit rate of the full collection: about 21%.
Pf growth 48h: Primary qHTS for delayed death inhibitors of the malarial parasite plastid, 48 hour incubation; P. falciparum luciferase growth in erythrocytes, 48 h; Potency, µM (series often up to 28.7 µM), for inactives: at the highest dose activity change, negative = inhibition, hits mostly inhibitors; 310,000 compounds, 5.9% hits; AID 504832, 2011; also: potency is read from the fitted curve at half-maximal effect; % is scaled to controls: 0 for no effect and ±100 for the full control effect
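First compound was added to culture medium, then infected red cells at 0.1% parasitemia and 2% hematocrit (final). After incubation at 37 C under 5% CO2, luciferase detection reagent was dispensed and light output recorded.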
HCMV antiviral: qHTS Assay for inhibitors of the human cytomegalovirus (HCMV); HFF cells, HCMV-luciferase reporter, 72 h; stronger effect = lower value; AID 1259415, 2018; 410,000 compounds, 4.5% hits; activity change, negative = inhibition, % at 57.5 µM; in the data active = activity change below about -60%; inconclusive = no clear call, values can overlap the other calls; inactive = above about -39%; also: % is scaled to controls: 0 for no effect and ±100 for the full control effect
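Cell-based, HFFs, 1000 cells/well, 16 h 37C; cpds in DMSO + HCMV-luc, MOI 1 PFU/cell; 72 h 37C; OneGlo luminescence after 5 min RT; norm. to buffer vs Salinomycin 10uM.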
CHX counter: Cycloheximide Counterscreen for Small Molecule Inhibitors of Shiga Toxin; cell reporter, cycloheximide protein synthesis inhibition counterscreen; 300,000 compounds, 12% hits; AID 2314, 2010; max response, %; in the data active = max response mostly above about 13%, no sharp cut-off; inactive = mostly below about 14%; also: read at 38.3 µM for the half of the compounds with a filed dose; 0% is about no effect
Shiga toxin inh: A qHTS for Small Molecule Inhibitors of Shiga Toxin; inhibition, % at 38.7 µM; Vero cells, Shiga toxin protein synthesis inhibition reporter; AID 2315, 2010; 290,000 compounds, 9.2% hits; in the data active = inhibition mostly above about 28%, no sharp cut-off; inactive = mostly below about 43%; also: 0% is about no effect
Pf growth 96h: Primary qHTS for delayed death inhibitors of the malarial parasite plastid, 96 hour incubation | AID 504834, 2011 | Potency, µM (doses to about 28.7 µM), inactives show top-dose activity change, negative = inhibition, actives largely listed as inhibitors | P. falciparum luciferase reporter growth, 96 h | 320,000 compounds, 6.9% hits; also: potency is read from the fitted curve at half-maximal effect; % is scaled to controls: 0 for no effect and ±100 for the full control effect
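Delayed-death screen, second-generation endpoint: infected erythrocytes, 2% hematocrit, 0.05% parasitemia final; 96 hours at 37 C, 5% CO2; luciferase detection reagent; luminescence decrease equals reduced growth.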
HCV inh: qHTS Assay for Inhibitors of Hepatitis C Virus (HCV); Huh7.5.1 HCVcc-Cre infection, luciferase reporter, 44 h; Potency, µM (highest dose often 41.8 µM), for inactives: at the top dose activity change, negative = inhibition, actives largely listed as inhibitors; 340,000 compounds, 3.4% hits; AID 651820, 2012; also: potency is read from the fitted curve at half-maximal effect; % is scaled to controls: 0 for no effect and ±100 for the full control effect
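After 44 h co-culture of compound, cells and HCVcc-Cre (~0.5 moi), substrate is added for 15 min at room temperature and luciferase measured over 15 sec. Cells were seeded at 1,000/well and pre-cultured 4 h.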
* marks the source's active call; other numbers are inactive results; ? = inconclusive; . = not tested or not shown; [ ] = another dose, or the depositor's remark. Unless noted, calls follow the shape of the dose curve; as a rule, active = well fitted inhibition curve with a large enough effect; inconclusive = small, poorly fitted or top-dose-only effect, or another doubt; inactive = no such curve, though single readings can be large or run the other way.

SMILES	Pf growth 48h	HCMV antiviral	CHX counter	Shiga toxin inh	Pf growth 96h	HCV inh
COc1cc(/C=C/c2nc(C#N)c(NC3CCCCC3)o2)cc(OC)c1OC	.	140.4	.	.	.	.
COc1cc(/C=C2\SC(=Nc3ccc(O)cc3)NC2=O)cc(OC)c1O	3.7µM*	76.2	-1.5	-11.5	9.28µM*	?
CC(=O)Nc1ccc(Nc2cc(C)nc3c(-c4ccccc4)c(C)nn23)cc1	?	-33.5	6.9	14.8	3.7µM*	?
CC(=O)Nc1ccc(NC(=O)c2cnc(N3CCN(Cc4cccc(C(F)(F)F)c4)C3=O)o2)cc1	.	-8.5	.	.	.	.
C=CCN(c1cccc(C(F)(F)F)c1)S(=O)(=O)c1cccc(C(=O)OCC(=O)NCCC)c1	?	-21.3	-0.8	-7.7	13.1µM*	-4.3%
COc1ccc(CCN2C(=O)CN=C2Nc2ccc(F)cc2)cc1OC	-1.3%	3.4	-3.0	-4.0	-1.2%	-8.0%
COc1ccc(-n2nnc3c(=O)n(Cc4cc(C)ccc4C)cnc32)cc1	-18.7%	-15.5	3.2	25.4	5.22µM*	?
Cc1ccc(S(=O)(=O)CCC(=O)Nc2ccccc2Cl)cc1	7.8%	-27.2	2.4	3.1	7.3%	5.2%
Cc1cc(N2CCCCC2)nc(SCC(=O)c2ccccc2)n1	43.2%	55.4	33.7*	73.1*	-25.1%	?
C=CC[n+]1c(/C=C/c2ccc(OC(C)=O)c(OC)c2)ccc2ccccc21	.	-99.5*	2.2	4.9	?	?
CCOC(=O)C1CCN(C(=O)c2ccc(OCC(=O)Nc3cccc(C(F)(F)F)c3)c(OC)c2)CC1	?	-70.5*	.	.	?	2.82µM*
CS(=O)(=O)Nc1ccc(-c2cn3cccnc3n2)cc1	29.3%	22.6	21.4*	43.5*	0.7%	23.6%
O=C(Cc1ccc([N+](=O)[O-])cc1)Nc1ccc2c(c1)CCC2	8.3%	-10.8	10.6	22.7	23.2%	9.5%
CCC(=O)c1ccc(N2CCN(C(=O)c3ccccc3Br)CC2)c(F)c1	-1.3%	74.0	-2.3	-10.8	-11.2%	8.4%
CCCCN(C)CCCNC(=O)Cn1nc(CC)n2c(cc3sc(C)cc32)c1=O	.	-16.8	.	.	.	.
O=C(NCCCn1ccnc1)c1cc(-c2ccc(Cl)cc2)nc2ccccc12	?	20.3	-2.5	-8.2	27.7%	11.2µM*
CCCCN(Cc1ccccc1)S(=O)(=O)c1cc(Br)cc2c1N(C(=O)C1CC1)CC2	.	-33.3	.	.	.	.
CCc1ccccc1NC(=O)c1cc2nc(-c3ccc(OC)c(OC)c3)cc(C(F)(F)F)n2n1	.	6.1	.	.	.	.
CN(C(=O)c1cccc(NC(=O)C2CCN(C(=O)OC(C)(C)C)CC2)c1)C1CCCCC1	.	-9.2	.	.	.	10µM*
CCC(C)Sc1ccc([C@H]2N[C@@](C)(C(=O)OC)[C@H]3C(=O)N(CC)C(=O)[C@@H]23)cc1OC (some centres undefined)	.	28.6	.	.	.	9.0%
CCOc1ccc(-c2[nH]ncc2-c2ccc(OC)c(OC)c2)c(O)c1	?	?	-6.4	-10.5	-27.4%	?
CC1CCc2nc3ncn(Cc4ccccc4C#N)c(=O)c3cc2C1 (centres undefined)	.	6.7	.	.	.	.
Cc1cc(C)cc(NC(=O)c2cnn(-c3ccccc3)c2C2CCNCC2)c1	?	-85.6*	-2.0	5.6	?	-1.3%
CCc1ccc(NC(=S)Nc2cc(OC)c(NC(=O)C(C)C)cc2OC)cc1	0.0%	34.6	22.5*	16.4	?	-6.2%
Cc1cc(C)cc(N(C(=O)CNC(=O)c2ccco2)C(C(=O)NC2CCCC2)c2ccncc2)c1 (centres undefined)	-16.6%	-67.4*	-0.2	-14.5	18.8%	26.4%
SMILES	Pf growth 48h	HCMV antiviral	CHX counter	Shiga toxin inh	Pf growth 96h	HCV inh
CCOC(=O)c1ccc(OCc2nc(-c3cccs3)no2)cc1	13.8%	34.1	16.4*	32.6	.	-5.3%
COc1ccc(-n2cccc2/C=C/[N+](=O)[O-])cc1	?	-101.6*	-7.8	-19.9	3.29µM*	?
CC(C)(C)OC(=O)[C@H](Cc1ccccc1)NC(=O)c1nc[nH]c1C(=O)NC1CCN(C(=O)OC(C)(C)C)CC1	4.65µM*	43.8	3.6	-13.8	3.29µM*	-3.2%
COc1ccc(C(=O)NCC(c2cccs2)N2CCOCC2)cc1OC (centres undefined)	9.3%	-6.1	.	.	13.9%	-9.4%
CSc1nsc(SC)c1NC(=O)OCCc1ccccn1	6.9%	?	2.6	22.5	.	-1.7%
CC[C@H](C)[C@@H]1NC(=O)[C@H](Cc2ccc(O)cc2)NC(=O)[C@@H](N)CSSC[C@@H](C(=O)N2CCC[C@H]2C(=O)N[C@@H](CC(C)C)C(=O)NCC(N)=O)NC(=O)[C@H](CC(N)=O)NC(=O)[C@H](CCC(N)=O)NC1=O	.	.	-6.2	7.8	.	.
CCc1ccc(C(=O)CCC2CCCCC2=O)cc1 (centres undefined)	.	.	36.0*	95.8*	28.9%	2.6%
CNCCNC[C@H](Cc1cccc2ccccc12)NCCc1ccccc1	.	-100.3*	.	.	.	?
O=C(NCC(=O)N(c1cccnc1)C(C(=O)NC1CCCC1)c1cccs1)c1cccs1 (centres undefined)	-1.9%	?	-3.4	-16.9	11.7µM*	-3.8%
CCOc1ccccc1C(=O)N/N=C/c1coc2ccc(C)cc2c1=O	-3.2%	.	-1.7	-9.6	-7.2%	-2.7%
O=C1NC(=O)C(=Cc2ccc(Oc3ccc([N+](=O)[O-])cc3)cc2)C(=O)N1	0.2%	.	1.3	23.7	59.8%	-3.0%
CC(=O)/C(=N/Nc1ccc([N+](=O)[O-])cc1)N1CCCc2ccccc21	?	3.6	0.8	17.5	23.8%	?
COc1cccc(C(=O)O/N=C(\N)c2ccncc2)c1	-4.3%	71.0	47.0*	71.5*	?	.
Cc1cc2ncc(-c3cccs3)nc2cc1C	141.6%	113.6	51.4*	101.5*	493.7%	-5.1%
COc1cc(/C=N/NC(=O)c2ccncc2)ccc1Oc1ccc([N+](=O)[O-])cn1	-7.0%	?	-4.9	-6.2	?	1.7%
Cc1ccc(-c2nnc(Nc3ccc(C(N)=O)cc3)c3ccccc23)cc1S(N)(=O)=O	.	-16.2	.	.	.	.
Cc1cc(=O)oc2cc(O[C@@H]3O[C@H](CO)[C@H](O)[C@H](O)[C@H]3O)ccc12	5.9%	-17.2	-7.7	5.6	3.9%	21.1%
Cc1c(C2C(C#N)=C(N)N(c3cccc([N+](=O)[O-])c3)C3=C2C(=O)CCC3)cnn1C (centres undefined)	10.0%	3.5	-4.8	2.8	-19.0%	.
Cc1ccccc1NC(=O)C1CCN(C(=O)c2cnn(-c3ccccc3)c2-n2cccc2)CC1	.	-14.1	.	.	.	.
CCO[C@@H]1OC(C(=O)NCc2ccccc2)=C[C@H](C2CCCCC2)[C@H]1CCCO	?	-22.0	-1.5	-20.4	9.28µM*	-1.8%
COc1ccc(-c2oc3cccnc3c2-c2ccc(OC)nc2)cc1	-1.9%	8.2	24.8*	22.4*	?	?
Cc1ccccc1-n1ncc2c1CC(C)(C)CC2NC(=O)C1=CC(=O)CC(C)(C)O1 (centres undefined)	?	-8.0	-2.1	-6.1	9.28µM*	.
Cc1ccc2nc(N3CCN(Cc4ccc(F)cc4)C3=O)c(C)cc2c1	24.5%	-3.7	20.0*	40.9	.	?
COc1ccc2[nH]c(C(=O)NCCc3ccccc3)cc2c1	109.4%	49.1	32.1*	85.2*	44.3%	-6.2%

From PubChem
